Bioassay records from PubChem.
KB-3-1 cytotox = KB-3-1 parental cell cytotoxicity | Potency, µM (titrated, usually from 46.1 µM), usual class: cytotoxic | AID 1347075 | 400,000 tested, 1.4% active | KB-3-1 viability, CellTiter-Glo ATP luminescence, 72 h; further: on the % scale 0 is the no-effect control and ±100 the full control effect; nearly all actives have a fitted effect of over 60% in size
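KB-3-1 parental drug-naive adenocarcinoma cells in DMEM/10% FBS, incubated 72 h at 37 C with pin-transferred compounds across a concentration series. Viability by CellTiter-Glo luminescence; concentration-response curves fitted after normalization.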
KB-V1 cytotox = KB-V1 MDR subline cytotoxicity; KB-V1 MDR cells viability, CellTiter-Glo, 72 h; Potency, µM (highest dose often 46.1 µM), actives largely listed as cytotoxic; 400,000 tested, 3.4% active; further: on the % scale 0 is the no-effect control and ±100 the full control effect; nearly all actives have a fitted effect of over 60% in size
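KB-V1 cells (P-gp-expressing MDR subline of KB-3-1) in phenol-red-free DMEM with 10% FBS were exposed to library compounds over a concentration series for 72 h at 37 degrees C. Viability read by CellTiter-Glo luminescence; concentration-effect curves fitted after normalization.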
RGS4 inh = inhibitors of human regulator of G protein signaling 4; P49798; AID 504845; 390,000 tested, 0.039% active; Transcreener GDP fluorescence polarization, RGS4-accelerated GTP hydrolysis; Potency, µM (top dose mostly 114 µM), for the others: top-dose activity change, negative = inhibition, usual class: inhibitors; further: on the % scale 0 is the no-effect control and ±100 the full control effect; nearly all actives have a fitted effect of over 75% in size
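MLSMR compounds (23 nl, pin-transferred) preincubated 10 min at room temperature with a 500nM (2x) first reagent, then RGS4 at 900nM (2x) plus Transcreener GDP mix added; fluorescence polarization (620/688 nm) read before and after 90 min at 30 °C.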
TSG101-PTAP inh = blocks PTAP/TSG101 interaction to inhibit HIV-1 budding; Potency, µM (top dose mostly 115 µM), inactives show top-dose activity change, negative = inhibition, actives largely listed as inhibitors; Q99816; 340,000 tested, under 10 active; Fluorescence polarization, FITC-PTAP peptide / Tsg101 binding; AID 493005; active means well fitted inhibition curve with a large enough effect in the main read-out, with a control signal flat, not every such curve was filed as active; inconclusive means small, poorly fitted or top-dose-only effect, or effect the other way, or a change in a side signal; inactive means no such curve, though single readings can be large or run the other way; further: % of control where 0% means no effect
Target sequence (Q99816 whole entry, looked up): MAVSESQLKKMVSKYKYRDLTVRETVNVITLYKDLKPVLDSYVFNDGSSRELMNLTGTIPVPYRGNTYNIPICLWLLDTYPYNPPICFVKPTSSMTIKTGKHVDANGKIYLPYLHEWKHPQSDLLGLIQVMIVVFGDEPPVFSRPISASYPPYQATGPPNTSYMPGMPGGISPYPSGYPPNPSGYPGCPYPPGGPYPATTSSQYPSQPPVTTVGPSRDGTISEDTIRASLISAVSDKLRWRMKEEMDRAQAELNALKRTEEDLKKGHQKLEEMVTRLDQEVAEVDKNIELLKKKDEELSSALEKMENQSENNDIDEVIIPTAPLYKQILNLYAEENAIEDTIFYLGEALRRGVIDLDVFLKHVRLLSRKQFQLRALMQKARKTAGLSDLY
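Fluorescence anisotropy tracks displacement of a FITC-tagged PTAP peptide (50 nM) from the Tsg101 binding domain (10 uM), following a 20 min room-temperature incubation at pH 7.5.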
MCF10A rerep = DNA re-replication induction in MCF 10a cells. Potency, µM (highest dose often 46.1 µM), for the others: at the highest dose activity, positive = re-replication, most hits filed as activators. MCF 10A DNA re-replication, Hoechst nuclear intensity, 48 h. 350,000 tested, 2.9% active; further: % of control where 0% means no effect; nearly all actives have a fitted effect of over 50% in size
SW480 rereplic = induces DNA re-replication in SW480 colon adenocarcinoma cells; AID 624297; Potency, µM (highest dose often 46.1 µM), inactives show at the top dose re-replication activation, actives largely listed as activators; 340,000 tested, 1.8% active; SW480 DNA re-replication, Hoechst DNA content imaging, 48 h; further: % of control where 0% means no effect; nearly all actives have a fitted effect of over 55% in size
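Quantitative HTS format with DMSO vehicle controls; 48 hr drug incubation at 37 C, then 40 min Hoechst staining and scanning imager measurement at 405 nm excitation.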
An asterisk follows results filed as active; i = inactive; u = inconclusive; x = no result shown; ! = a repeat was not active. Rows were chosen to be rich in hits. Some 6.6% of all compounds tested hit in one or more screens of this group. Unless noted, the call rests on the fitted dose curve; in most records, active means well fitted curve in the direction sought with a large enough effect; inconclusive means small, poorly fitted or top-dose-only effect, or another doubt; inactive means no such curve, though single readings can be large; an effect the other way counts as inactive or inconclusive. Potency means the concentration at half of the fitted maximal effect.

SMILES | KB-3-1 cytotox | KB-V1 cytotox | RGS4 inh | TSG101-PTAP inh | MCF10A rerep | SW480 rereplic
COc1cc(C2c3cc4c(cc3OC(NCCc3ccccc3)C2C)OCO4)cc(OC)c1OC (centres undefined) | 4.11µM* | 2.91µM* | -9.5% | -2.9% | 1.03µM* | 1.03µM*
CC1C(=O)N(Cc2cn(CC3CCCCC3)nn2)CCS(=O)(=O)N1Cc1ccc(-c2ccc(Cl)cc2)cc1 (centres undefined) | u | 18.4µM* | x | x | x | x
CC1CCN(C(=O)CSc2nnc3c(n2)[nH]c2ccccc23)CC1 | u | 16.4µM* | -8.8% | -3.0% | 2.5% | -10.0%
O=C(N/N=C\c1ccc(O)c([N+](=O)[O-])c1)c1ccccc1-n1cccc1 | i | 16.4µM* | 11.6% | -1.1% | 1.1% | 2.8%
COc1ccccc1NC(=O)C1CCN(C(=O)c2sc3nc[nH]c(=O)c3c2C)CC1 | x | x | 27.2% | x | x | x
O=S1(=O)N=C(Sc2cccc3cccnc23)c2ccccc21 | 9.2µM* | u | x | x | x | x
Oc1ccc(CNc2ccccc2F)c2cccnc12 | 20.6µM*! | u | -41.4% | -7.9% | u | u
NC(=O)c1nsc(C(=O)N(CC(=O)NC2CCCC2)c2cccc(C(F)(F)F)c2)c1N | i | i | 10.0% | -7.9% | 14.6µM* | u
Cc1ccc(S(=O)(=O)n2cnc3ccccc32)cc1 | i | u | 13.6% | -9.3% | 8.6% | -4.0%
C=CCN1C(=O)S/C(=C\c2ccc3c(c2)n(C)c(=O)n3C)C1=O | i | 18.4µM* | -15.7% | 0.2% | 2.9% | 6.4%
O=C1C(Br)=C(c2ccccc2)C(c2ccccc2)=C1c1ccccc1 | 6.51µM* | u | u | -1.4% | 3.66µM* | 2.91µM*
Cc1nnc(C)n1/N=C/c1cccs1 | i | i | -12.3% | 4.4% | -6.6% | -3.0%
Cc1cccn2c(=O)c3cc(C#N)c(=NC(=O)c4cccs4)n(CC(C)C)c3nc12 | i | i | 2.8% | -12.8% | u | u
Cc1ccccc1CN(CC(=O)Nc1cccc([N+](=O)[O-])c1)S(=O)(=O)c1ccc(Cl)cc1 | i | 5.8µM* | 8.4% | -2.0% | 16.4% | u
Cn1c(=O)c2c(nc(NCCNC(=O)c3ccco3)n2Cc2ccccc2)n(C)c1=O | i | i | 7.5% | -0.7% | 25.9µM* | 0.3%
COc1ccc(Cl)cc1NS(=O)(=O)c1cc(-c2cc(C)no2)ccc1C | 13µM* | 3.66µM* | 0.4% | x | x | x
COc1cccc(C(=O)N2CCCC(c3nc(-c4cccs4)no3)C2)c1 (centres undefined) | i | 4.11µM* | -38.1% | -7.4% | 6.6% | 0.5%
Cn1c(=O)c2c(nc(NCCCN3CCOCC3)n2Cc2ccc(Cl)cc2)n(C)c1=O | i | i | 17.5% | -4.8% | -0.4% | 0.3%
O=[N+]([O-])c1ccc(SNc2ccccc2)c([N+](=O)[O-])c1 | i | 23.1µM* | -2.1% | -2.2% | 26.7% | -1.6%
N=c1c2c(ncn1CCN1CCOCC1)Oc1ccc3ccccc3c1C2c1ccccc1 (centres undefined) | i | i | 26.5% | -0.3% | -0.3% | -10.7%
COc1c(C)cccc1C(=O)Nc1cccc2ccc(C)nc12 | i | i | 6.8% | x | x | x
CCCCC(NC(C)=O)c1nc2ccccc2n1CCC (centres undefined) | i | 20.6µM* | 4.2% | -4.1% | 1.1% | -0.9%
O=C(c1ccc(Cl)c(S(=O)(=O)N2CCOCC2)c1)N1CCCCCC1 | i | u | -18.9% | -2.5% | u | -3.5%
COc1ccccc1C(=O)Nc1nc2nc(C)c(Cc3ccccc3)c(=O)n2[nH]1 | i | i | -5.3% | x | x | x
CCOC(=O)c1c(C)c(C(=O)NCc2ccco2)c(C)n1Cc1ccccc1 | i | 4.11µM* | -42.9% | -5.9% | -0.3% | -0.3%
O=[N+]([O-])c1ccc(O)c(C=Nc2cccc3ccccc23)c1 | i | i | -21.4% | -13.6% | 16.0% | 0.8%
O=C(Nc1ccc(N2CCCCC2)cc1)c1ccc([N+](=O)[O-])o1 | u | u | -17.1% | -0.9% | u | u
CS(=O)(=O)c1ccc(C(=O)OCC(=O)N2CCc3ccccc32)cc1[N+](=O)[O-] | u | i | 11.0% | x | x | x
